High-throughput results: PubChem, National Center for Advancing Translational Sciences (NCATS)
An excerpt weighted towards active compounds, which were near 19% of everything screened.
HepG2 tox: kills HepG2 cells in TGF-b inhibitor counter-screen. Potency, µM (highest dose often 46.1 µM), hits mostly cytotoxic. HepG2 CAGA-GFP viability, ATP luminescence, 18 h. 410,000 tested, 0.76% active
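HepG2 CAGA-GFP cells (1000/well, DMEM with 1% FBS) received compound, then TGF-beta at 500 pg/mL final, and were incubated 18 hours at 37 degrees C. Viability was read by CellTiter-Glo luminescence. Media-only wells were set as complete cell-killing and DMSO as no toxicity.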
TDP1 cell CPT: growth inhibition of DT40 Tdp1-/-;hTDP1 cells with camptothecin (screen for TDP1 inhibitors). chicken DT40 Tdp1-/-;hTDP1 cells + 20 nM CPT, ATP luminescence, 48 h. Potency, µM (top dose mostly 46.2 µM), most hits filed as inhibitors. 420,000 tested, 12% active. AID 686979; note: nearly all actives have a fitted effect of over 55% in size
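Chicken DT40 Tdp1-/- cells complemented with human TDP1, 400 cells/well, exposed to compounds plus 20 nM camptothecin for at least 48 h at 37 C; viability read as ATP content by CellTiter-Glo luminescence.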
S-ASM inh: inhibitors of human secretory acid sphingomyelinase. placental ASM, HMU-PC fluorogenic substrate, 60 min. P17405. 340,000 tested, 0.006% active. Potency, µM (highest dose often 57.5 µM), actives largely listed as inhibitors
Target sequence (P17405 47-631 limits assumed): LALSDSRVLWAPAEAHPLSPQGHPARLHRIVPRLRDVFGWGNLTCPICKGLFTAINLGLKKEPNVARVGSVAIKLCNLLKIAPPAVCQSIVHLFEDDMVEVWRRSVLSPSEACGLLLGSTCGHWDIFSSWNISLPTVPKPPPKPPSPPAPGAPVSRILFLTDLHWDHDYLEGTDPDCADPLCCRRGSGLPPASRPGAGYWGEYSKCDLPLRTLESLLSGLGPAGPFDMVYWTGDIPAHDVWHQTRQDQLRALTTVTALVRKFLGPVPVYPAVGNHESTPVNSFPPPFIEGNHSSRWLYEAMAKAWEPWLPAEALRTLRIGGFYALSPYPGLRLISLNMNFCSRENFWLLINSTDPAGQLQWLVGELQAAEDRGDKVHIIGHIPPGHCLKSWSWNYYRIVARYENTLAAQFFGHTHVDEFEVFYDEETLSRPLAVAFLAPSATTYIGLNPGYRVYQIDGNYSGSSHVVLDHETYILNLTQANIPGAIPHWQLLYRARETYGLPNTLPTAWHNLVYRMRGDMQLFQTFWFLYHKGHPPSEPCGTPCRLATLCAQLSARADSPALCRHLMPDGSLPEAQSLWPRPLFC
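Steps: dispense placental human ASM, pin compound, wait 10 min at room temperature, add HMU-PC0 substrate at 9 uM final, incubate 60 min at 37 °C, add stop solution raising pH to 10, read fluorescence.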
DT40 TDP1 no CPT: qHTS for Inhibitors of human tyrosyl-DNA phosphodiesterase 1 (TDP1): qHTS in cells in absence of CPT | DT40 Tdp1-/- hTDP1 cells, no CPT, ATP luminescence, 48 h | Potency, µM (series often up to 46.2 µM), actives largely listed as inhibitors | 420,000 tested, 15% active; note: nearly all actives have a fitted effect of over 55% in size
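A cellular qHTS used chicken DT40 cells lacking endogenous Tdp1 but carrying stably transfected human TDP1. Compounds were applied without camptothecin, and cell growth kinetics were judged by ATP-dependent luminescence after ≥48 hr.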
TGFb inhibitor: inhibitors of TGF-b signaling | HepG2 CAGA-GFP TGF-b/SMAD3 reporter, GFP fluorescence, 18 h; TGF-beta stimulated, 500 pg/mL final | Potency, µM (doses to about 46.1 µM), hits mostly inhibitors | 410,000 tested, 1.2% active | AID 588855; note: nearly all actives have a fitted effect of over 65% in size
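Cell-based qHTS in HEPG2 carrying a CAGA-GFP Smad reporter; compounds added before 500 pg/mL final TGF-beta, 18 h incubation at 37 degrees C, GFP fluorescence quantified per cell by imaging cytometry.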
IL1B secr inh: inflammasome signaling inhibition, IL-1 beta readout | activity change, % at 57.5 µM | 360,000 tested, 4.7% active | THP-1 LPS/ATP IL-1B secretion, AlphaLISA, 16 h; active compounds read low; in the data active = activity change below about -50%; inconclusive = mostly about -30% to -49%
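THP-1 cells pretreated 1 hr with compounds (up to 57.5 uM final), then stimulated with LPS (250 ng/mL final) plus ATP (1.25 mM final); secreted IL-1B measured by AlphaLISA after 16 hr, decreased signal indicating inhibition.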
Hits are given with their value; – = inactive; ? = inconclusive; · = no result shown; ! = not confirmed by another sample; [ ] = another dose, or the depositor's remark. Unless noted, calls come from the whole dose curve; as a rule, active = well fitted curve in the direction sought with a large enough effect; inconclusive = small, poorly fitted or top-dose-only effect, or another doubt; inactive = no such curve, though single readings can be large; an effect the other way counts as inactive or inconclusive.

SMILES	HepG2 tox	TDP1 cell CPT	S-ASM inh	DT40 TDP1 no CPT	TGFb inhibitor	IL1B secr inh
COC(=O)[C@@]1(Cc2ccccc2)[C@H]2C(=O)N(Cc3ccccc3)C(=O)[C@H]2[C@H]2CN=C(SCc3ccc(C)cc3)N21	–	?	–	?	?	–
O=C(Nc1ncn[nH]1)c1ccc(Cl)c(Cl)c1	–	–	–	–	–	–
Clc1ccc(C2=NNC(=NCc3ccc4c(c3)OCO4)SC2)cc1	–	10µM	–	5.8µM	16µM	?
Cc1cc(CNCCN(C)C)c(C)n1-c1cc(S(=O)(=O)N2CCOCC2)ccc1N1CCCC1	–	?	–	16µM	–	–
COc1ccc(CCNc2oc(-c3ccc(OC)c(OC)c3)nc2C#N)cc1	–	11.2µM	–	?	–	–
COc1ccc(C(=O)NCc2nnc(SCC(=O)NCCc3ccccc3)o2)cc1	–	–	–	–	–	–
CCN1CCN(Cc2ccc(NC(=O)c3ccc(C)c(NC(=O)c4cc(-c5ccc(Br)cc5)n[nH]4)c3)cc2C(F)(F)F)CC1	–	?	–	?	?	-58
COc1c(O)cc(O)c2c(=O)cc(-c3ccccc3)oc12	–	?	–	?	?	?
Cc1c(C(=O)N(C)C)sc2nc(-c3ccccn3)[nH]c(=O)c12	–	–	–	?	–	–
COc1ccc([N+](=O)[O-])cc1NCc1c(F)cccc1F	–	–	·	–	–	–
CCCCNC(=O)C[C@@H]1C[C@@]2(C(=O)OCC)CCCC=C2N(CCc2ccc(OC)c(OC)c2)C1=O	·	1.5µM	·	18µM	·	–
CC(C)n1c(NCc2ccccc2O)nc2ccccc21	–	–	–	–	–	–
CCCCn1c(=O)[nH]c(=O)c2c1nc(-c1ccc3ccccc3c1)n2CC	–	?	–	?	–	–
CC(Cc1cccs1)NC(=O)Nc1ccc([N+](=O)[O-])cc1 (stereo unspecified)	–	?	–	16µM	?	–
COc1ccc(-c2noc(=O)n2CC(=O)N2CCC(Cc3ccccc3)CC2)cc1	–	?	–	23.1µM	–	–
COc1cccc(-c2nc(CS(=O)(=O)CC(=O)NCCc3ccc(Cl)cc3)c(C)o2)c1	–	?	·	?	11µM	·
CCCCN(Cc1nc2ccccc2c(=O)[nH]1)C(=O)COc1ccc(F)cc1Cl	–	18µM	–	15µM	–	–
COc1ccccc1/C=C/c1nc(C#N)c(N(C)C)o1	–	?	–	16µM	–	–
COC(=O)c1cc2c(C)c(C)c3ccccn3c-2c1C(=O)OC	–	26µM	–	?	–	–
COc1ccc(-n2c(=O)c3c(c4cc(OC)ccc4n3C)n(CCC(C)C)c2=O)cc1	–	–	·	–	–	·
COCCCNC(=O)C1CCC(Cn2c(=O)c3sccc3n(Cc3ccc(F)cc3)c2=O)CC1 (stereo unspecified)	–	–	·	–	–	·
COC(=O)C1=C(c2ccc(OC)cc2)OC(=O)C1(C)C	–	–	–	–	–	–
COCCOC(=O)c1c(C)oc2ccc(OC(=O)c3c(OC)cccc3OC)cc12	–	?	–	16µM	–	–
COc1ccc(/C=C(\C#N)C(=O)OCC(=O)N2CC(C)OC(C)C2)cc1 (stereo unspecified)	–	–	–	–	–	–
COc1ccc(N2CC(NC(=O)COc3cccc(C)c3)CC2=O)cc1OC (stereo unspecified)	–	–	·	21µM	–	·
SMILES	HepG2 tox	TDP1 cell CPT	S-ASM inh	DT40 TDP1 no CPT	TGFb inhibitor	IL1B secr inh
COc1ccccc1N/C=C/c1onc(C)c1[N+](=O)[O-]	–	–	–	?	–	–
[NH-]c1ncnc2c1N=C[N+]2=CC=CCO	–	2.6µM	–	4.1µM	–	–
COc1ccc(OC)c(C(=O)c2ccc(C(=O)Nc3ccc4ccccc4c3)cc2)c1	–	21µM	–	18µM	–	–
CCOc1ccc(CC(=O)Nc2c(C(=O)c3ccc(F)cc3)oc3ccccc23)cc1OCC	–	?	·	?	–	·
O=C(Nc1cccc(C(F)(F)F)c1)C1CCN(S(=O)(=O)c2ccc(N3CCCC3=O)cc2)CC1	–	2.59µM	–	2.06µM	?	–
COc1cccc(NC(=O)C2CCN(S(=O)(=O)c3ccc(N4CCCC4=O)cc3)CC2)c1	–	14.6µM	·	?	–	–
CC(=O)NCCc1ccc(C(=O)CSc2nnc(C3CC3)n2C2CC2)cc1	–	–	–	–	–	–
Cc1nc(-c2ccc(O)c(O)c2)cs1	–	16µM	–	?	–	–
COc1ccccc1N1CCN(S(=O)(=O)CCNC(=O)C2CCCCC2)CC1	–	?	–	–	–	–
COC(=O)Cc1c(C)nc2nc(NCc3ccc(Br)cc3)[nH]n2c1=O	–	–	·	–	–	·
CC1(C)C2CCC1(CS(=O)(=O)N1CCN(c3ccc(F)cc3)CC1)C(=O)C2 (stereo unspecified)	–	–	–	–	–	–
O=C1CCc2cc(S(=O)(=O)NCc3ccc(F)cc3)cc3c2N1CC3	–	?	–	–	–	–
CC(C)c1ccccc1NC(=O)COC(=O)c1c2c(nc3ccccc13)CCN(Cc1ccccc1)C2	–	?	–	10.3µM	?	–
CCOC(=O)c1sc2ncnc(N3CCN(C(=O)OCC)CC3)c2c1C	–	15µM	–	?	–	?
CCOc1ccccc1-c1nnc(SCC(=O)NC2CC2)n1CC	–	–	·	–	–	–
OC(Cn1cncn1)(c1ccc(F)cc1)c1ccc(Cl)cc1 (stereo unspecified)	–	–	–	?	–	–
CCOC(=O)c1c(C)[nH]c(C)c1S(=O)(=O)N(C)CC(=O)Nc1cccc(Cl)c1C	–	?	·	?	?	·
C[C@@H]1CN([C@@H](C)CO)C(=O)c2cc(NS(=O)(=O)c3ccc(Cl)cc3)ccc2O[C@H]1CN(C)Cc1ccncc1	–	–	–	–	–	–
COC(=O)c1ccc(/C=C/c2c(-c3ccc(OC)cc3)oc3ccccc23)cc1	–	18.4µM	–	18.4µM	–	–
